From PubChem BioAssay (EPA / NIEHS)
Several values for one entry are separate records, joined by “and”; a condition that tells them apart may be missing. Identical values can stand only once. Some compounds were tested as several samples or in several runs, with calls that do not always agree. Activity calls are given as the source filed them. How the source made its calls: active means hit-call score of the fitted dose curve at least 0.9, where 1 is the maximum; inactive means score below 0.9.

Assays:
[1] = APR_HepG2_P-H2AX_72hr: Apredica 72-hour HepG2 Assay for H2AX Phosphorylation (AID 2282916); details: imaging, actives raise or lower the signal;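 further: phospho-histone H2A.x immunostain intensity per cell marking DNA damage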
Method in brief: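 HepG2 human liver cells were exposed for 72 hr to compounds at 0.39–200 uM (10 concentrations, duplicate per plate) in 0.5% v/v DMSO. Fixed, permeabilized cells were immunolabeled for phospho-histone H2A.x with Hoechst 33342 and imaged by HCS fluorescence; bidirectional fit versus DMSO.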

[2] = APR_HepG2_MitoMembPot_72hr: Apredica 72-hour HepG2 Assay for Mitochondrial Membrane Potential (AID 2282917); details: imaging, actives raise or lower the signal
Method in brief: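 HepG2 cells exposed 72 h to compounds at 0.39–200 uM (0.5% v/v DMSO, duplicates); MitoTracker Red CMXRos 250 nM loaded 30 min before 3.7% formaldehyde fixation, imaged by HCS fluorescence. Bidirectional fit versus DMSO.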

[3] = APR_HepG2_MitoticArrest_72hr: Apredica 72-hour HepG2 Assay for Mitotic Arrest (AID 2282918); details: high-content imaging, actives raise or lower the signal
Method in brief: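 Read-out is phospho-histone H3 immunofluorescence with Hoechst nuclear segmentation, imaged at 20x. Human HepG2 liver cells received ten concentrations (0.39–200 uM, final DMSO 0.5% v/v) for 72 hr before fixation. Gain or loss of signal was fitted relative to DMSO.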

[4] = APR_HepG2_MicrotubuleCSK_72hr: Apredica 72-hour HepG2 Assay for Microtubule CSK Stabilty (AID 2282919); details: HepG2 microtubule cytoskeleton, high-content imaging, actives raise or lower the signal
Method in brief: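 HepG2 human liver cells were dosed for 72 h at ten concentrations from 0.39 to 200 uM in duplicate (0.5% v/v DMSO final). Fixed, permeabilized cells were immunostained for alpha-tubulin (Cy5) with a Hoechst counterstain and imaged at 20x.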

[5] = APR_HepG2_StressKinase_72hr: Apredica 72-hour HepG2 Assay for Stress Kinase (AID 2282921); details: HepG2 stress kinase (phospho-c-Jun) imaging, actives raise or lower the signal
Method in brief: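 Cells were exposed for 72 h to ten concentrations (0.39–200 uM, duplicate) at 0.5% v/v DMSO final, then fixed with 3.7% formaldehyde, permeabilized and immunostained for phospho-c-Jun (Cy3 secondary) with Hoechst nuclear counterstain.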

[6] = APR_HepG2_StressKinase_24hr: Apredica 24-hour HepG2 Assay for Stress Kinase (AID 2282922); details: HepG2 stress kinase (phospho-c-Jun) imaging, actives raise or lower the signal
Method in brief: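 HepG2 cells exposed 24 hr to compound at 0.39–200 uM (10 concentrations, duplicate), 0.5% v/v DMSO final. Fixed in 3.7% formaldehyde, permeabilized with Triton X-100, immunolabeled for phospho-c-Jun with Hoechst 33342; HCS fluorescence imaging, bidirectional fit versus DMSO.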

[7] = APR_HepG2_MitoMass_72hr: Apredica 72-hour HepG2 Assay for Mitochondrial Mass (AID 2282924); details: high-content imaging, actives raise or lower the signal;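 further: MitoTracker Red CMXRos stain intensity per cell imaged as mitochondrial mass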
Method in brief: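 HepG2 cells were exposed for 72 hr to compounds at 0.39–200 uM (ten concentrations, duplicate, 0.5% v/v DMSO final). Live cells were stained with 250 nM MitoTracker Red CMXRos for 30 min, then fixed in 3.7% formaldehyde and imaged by HCS fluorescence.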

[8] = APR_HepG2_NuclearSize_72hr: Apredica 72-hour HepG2 Assay for Nuclear Size (AID 2282925); details: high-content imaging, actives raise or lower the signal
Method in brief: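 HepG2 cells were exposed to compounds at ten concentrations from 0.39 to 200 uM (duplicate, 0.5% DMSO final) for 72 hr. After fixation in 3.7% formaldehyde, nuclei were stained with Hoechst 33342 (2 ug/mL) and imaged at 20x.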

[9] = ATG_CRE_CIS: Attagene CIS-FACTORIAL HepG2 Assay for human cAMP Responsive Element (CRE) binding protein 3 (AID 2282926); details: HepG2 CRE cis-reporter, Attagene multiplexed mRNA; actives raise or lower the signal
Method in brief: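 Human liver HepG2, transient MRTU transfection, 24 h compound exposure. Total RNA → oligo(dT) RT → PCR → 6-FAM primer extension → HpaI cut → CE. Activity called both directions vs DMSO.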

[10] = target: CCAAT/enhancer-binding protein beta (Homo sapiens) (UniProt P17676); assay: ATG_C_EBP_CIS: Attagene CIS-FACTORIAL HepG2 Assay for human CCAAT/Enhancer Binding Protein (C/EBP) beta (AID 2282927); details: HepG2 Attagene cis-factorial transcription factor reporter; actives raise or lower the signal
Method in brief: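 Chemical-treated HepG2 cells (24 h) bearing cis-regulated reporter constructs were processed for total RNA, then reverse transcription, PCR amplification, fluorescent primer extension and fragment analysis; gain- and loss-of-signal were fitted against DMSO.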

[11] = ATG_CMV_CIS: Attagene CIS-FACTORIAL HepG2 Assay for human CMV (Internal Marker) (AID 2282928); details: HepG2 CMV promoter reporter, transcription factor profiling; actives raise or lower the signal;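 further: endpoint acts as a background internal control marker rather than a target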
Method in brief: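 CMV internal-marker background readout in transiently transfected HepG2 cells bearing cis-regulated reporter units. Reporter mRNA is measured 24 h after dosing by RT-PCR and capillary electrophoresis, with bidirectional fitting against DMSO.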

[12] = ATG_DR4_LXR_CIS: Attagene CIS-FACTORIAL HepG2 Assay for human Liver X Receptor (LXR), DR4 submotif (AID 2282929); details: HepG2 Attagene DR4 cis-reporter, mRNA transcription; actives raise or lower the signal
Method in brief: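 Total RNA from 24 h-treated, MRTU-transfected HepG2 cells underwent reverse transcription, PCR, fluorescent primer extension and restriction digestion before capillary electrophoresis. Both increases and decreases in reporter signal were fitted against DMSO.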

[13] = target: Aryl hydrocarbon receptor (Homo sapiens) (UniProt P35869); assay: ATG_Ahr_CIS: Attagene CIS-FACTORIAL HepG2 Assay for human Aryl Hydrocarbon Receptor (Ahr) (AID 2282930); details: HepG2 AhR cis-factorial reporter transcription; actives raise or lower the signal
Method in brief: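 Following 24 h of chemical dosing, transfected HepG2 liver cells with cis-driven reporter units were lysed for RNA; reporter mRNA was quantified via RT-PCR and capillary electrophoresis, and responses fitted bidirectionally from DMSO.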

[14] = ATG_AP_1_CIS: Attagene CIS-FACTORIAL HepG2 Assay for human Activator Protein 1 (AP-1) (AID 2282931); details: HepG2 Attagene cis-factorial AP-1 reporter mRNA; actives raise or lower the signal
Method in brief: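 HepG2, transient cis-reporter transfection; 24 h; readout RT-PCR/CE fluorescence; DMSO baseline, gain and loss fitted.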

[15] = ATG_AP_2_CIS: Attagene CIS-FACTORIAL HepG2 Assay for human Activator Protein 2 (AP-2) (AID 2282932); details: HepG2 AP-2 cis-reporter, Attagene transcription factor profiling; actives raise or lower the signal
Method in brief: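 HepG2 cells were transiently transfected with multiple cis-promoter reporter transcription units and dosed for 24 h. Reporter mRNA was measured by RT-PCR with capillary electrophoresis fluorescence; bidirectional fits relative to DMSO baseline.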

[16] = ATG_BRE_CIS: Attagene CIS-FACTORIAL HepG2 Assay for human Bone Morphogenetic Protein (BMP) Response Element (BRE) (AID 2282933); details: HepG2 BMP response element reporter, Attagene transcription factor profiling; actives raise or lower the signal
Method in brief: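 Multiplexed cis-reporter assay, HepG2, 24 h exposure. mRNA from reporter units quantified via RT-PCR/CE; DMSO baseline; bidirectional curve fit.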

[17] = target: Retinoic acid receptor alpha (Homo sapiens) (UniProt P10276); assay: ATG_DR5_RAR_CIS: Attagene CIS-FACTORIAL HepG2 Assay for human Retinoic Acid Receptor Alpha (RARE), DR5 submotif (AID 2282934); details: HepG2 Attagene cis-factorial RARE DR5 reporter, mRNA; actives raise or lower the signal;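 on AC50: reporter responds to endogenous RAR alpha beta and gamma in HepG2 not RARA alone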
Method in brief: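 Transfected HepG2 reporter cells are exposed to chemicals for 24 h. Then RNA is extracted and the DR5 element reporter transcript is measured by RT-PCR and capillary electrophoresis, with bidirectional curve fitting relative to DMSO.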

[18] = target: Transcription factor E2F1 (Homo sapiens) (UniProt Q01094); assay: ATG_E2F_CIS: Attagene CIS-FACTORIAL HepG2 Assay for human E2F Transcription Factor 1 (AID 2282935); details: HepG2 Attagene cis-reporter, E2F reporter RNA transcripts; actives raise or lower the signal
Method in brief: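 HepG2 cells transiently transfected with multiplexed cis-element reporter units, dosed for 24 h. Reporter mRNA measured by RT-PCR, 6-FAM primer-extension labeling, HpaI digestion and capillary electrophoresis; bidirectional fit versus DMSO baseline.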

[19] = ATG_E_Box_CIS: Attagene CIS-FACTORIAL HepG2 Assay for human Enhancer Box (E-box) (AID 2282936); details: HepG2 E-box cis-reporter transcription, actives raise or lower the signal
Method in brief: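 HepG2 cells transiently transfected with multiplexed cis-element reporter units sensing endogenous transcription factor activity; 24 h compound exposure. Reporter mRNA measured by RT-PCR, 6-FAM primer extension, HpaI digestion and capillary electrophoresis; bidirectional fit versus DMSO.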

[20] = ATG_M_61_CIS: Attagene CIS-FACTORIAL HepG2 Assay for M61 Transcription Factor (Internal Marker) (AID 2282937); details: HepG2 Attagene CIS-FACTORIAL M61 internal marker reporter; actives raise or lower the signal
Method in brief: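 Transfect HepG2 with MRTUs; dose 24 h; isolate RNA; reverse-transcribe with DNase I treatment; PCR-amplify, FAM-label and cut with HpaI for 2 h at 37 C; resolve by CE. Bidirectional fitting against DMSO.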

Measured: AC50

Chain of Aryl hydrocarbon receptor (Homo sapiens) (P35869 whole entry, looked up): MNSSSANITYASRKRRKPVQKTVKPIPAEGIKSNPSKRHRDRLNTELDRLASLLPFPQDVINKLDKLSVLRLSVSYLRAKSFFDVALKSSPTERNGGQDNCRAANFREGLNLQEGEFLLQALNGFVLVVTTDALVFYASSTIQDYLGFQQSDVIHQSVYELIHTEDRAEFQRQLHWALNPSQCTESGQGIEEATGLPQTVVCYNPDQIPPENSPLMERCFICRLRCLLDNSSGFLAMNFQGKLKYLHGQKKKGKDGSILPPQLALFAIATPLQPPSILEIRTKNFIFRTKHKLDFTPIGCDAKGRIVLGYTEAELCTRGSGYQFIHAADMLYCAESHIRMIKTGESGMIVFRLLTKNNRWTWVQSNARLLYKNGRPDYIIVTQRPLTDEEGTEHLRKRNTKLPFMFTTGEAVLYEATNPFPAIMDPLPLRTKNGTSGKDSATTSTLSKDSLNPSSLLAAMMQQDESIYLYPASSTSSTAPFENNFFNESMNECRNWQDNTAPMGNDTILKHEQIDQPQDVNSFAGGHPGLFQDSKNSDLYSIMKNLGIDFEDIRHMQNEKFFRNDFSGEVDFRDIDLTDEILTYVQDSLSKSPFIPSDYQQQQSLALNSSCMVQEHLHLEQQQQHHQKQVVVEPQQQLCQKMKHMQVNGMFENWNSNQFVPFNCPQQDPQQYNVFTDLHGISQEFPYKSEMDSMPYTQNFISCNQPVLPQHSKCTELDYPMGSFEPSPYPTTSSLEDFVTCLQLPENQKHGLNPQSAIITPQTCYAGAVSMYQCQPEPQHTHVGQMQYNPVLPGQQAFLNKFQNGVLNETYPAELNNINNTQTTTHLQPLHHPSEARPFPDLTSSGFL
Chain of Retinoic acid receptor alpha (Homo sapiens) (P10276 whole entry, looked up): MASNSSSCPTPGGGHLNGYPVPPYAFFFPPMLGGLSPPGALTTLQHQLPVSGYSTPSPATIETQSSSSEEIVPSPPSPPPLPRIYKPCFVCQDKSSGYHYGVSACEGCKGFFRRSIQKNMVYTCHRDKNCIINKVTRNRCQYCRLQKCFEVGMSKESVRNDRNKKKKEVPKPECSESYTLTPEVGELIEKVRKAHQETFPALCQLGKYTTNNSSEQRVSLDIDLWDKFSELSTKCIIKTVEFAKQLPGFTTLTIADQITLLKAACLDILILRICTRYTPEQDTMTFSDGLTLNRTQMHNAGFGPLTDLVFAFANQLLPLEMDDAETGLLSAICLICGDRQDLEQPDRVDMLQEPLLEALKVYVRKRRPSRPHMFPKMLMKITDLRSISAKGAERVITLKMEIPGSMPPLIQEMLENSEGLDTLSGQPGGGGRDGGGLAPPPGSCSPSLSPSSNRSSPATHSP
Chain of Transcription factor E2F1 (Homo sapiens) (Q01094 whole entry, looked up): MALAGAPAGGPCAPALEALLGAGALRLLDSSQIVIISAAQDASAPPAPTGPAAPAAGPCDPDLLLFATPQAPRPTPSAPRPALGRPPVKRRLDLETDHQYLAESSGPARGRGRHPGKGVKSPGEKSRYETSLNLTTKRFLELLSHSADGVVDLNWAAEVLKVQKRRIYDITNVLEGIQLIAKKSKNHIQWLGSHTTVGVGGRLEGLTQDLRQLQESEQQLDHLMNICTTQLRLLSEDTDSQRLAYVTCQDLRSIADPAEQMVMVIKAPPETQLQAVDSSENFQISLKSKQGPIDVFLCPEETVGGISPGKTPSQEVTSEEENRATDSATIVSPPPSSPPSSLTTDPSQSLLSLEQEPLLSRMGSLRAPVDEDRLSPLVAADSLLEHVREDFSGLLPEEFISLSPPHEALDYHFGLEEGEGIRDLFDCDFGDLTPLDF
Chain of CCAAT/enhancer-binding protein beta (Homo sapiens) (P17676 whole entry, looked up, the tested form may be a part): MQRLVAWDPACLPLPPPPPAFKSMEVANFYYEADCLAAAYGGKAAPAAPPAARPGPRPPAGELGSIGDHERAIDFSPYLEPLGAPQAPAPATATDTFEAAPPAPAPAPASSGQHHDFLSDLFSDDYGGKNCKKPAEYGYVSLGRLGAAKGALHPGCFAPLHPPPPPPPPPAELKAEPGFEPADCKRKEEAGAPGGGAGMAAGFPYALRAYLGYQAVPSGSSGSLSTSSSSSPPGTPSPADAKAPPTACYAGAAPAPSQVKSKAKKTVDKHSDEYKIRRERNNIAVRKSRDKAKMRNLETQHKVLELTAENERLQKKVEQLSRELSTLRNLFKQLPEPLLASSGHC

CCC(C)(C)c1ccc(O)c(C(C)(C)CC)c1
active: [3] 59.4 µM | [7] 82.5 µM | [11] 11.1 µM | [12] 4.91 µM | [14] 12.8 µM | [17] 5.73 µM
inactive: all other assays above

CC(C)OC(=O)Nc1ccccc1
not listed: [1] | [2] | [3] | [4] | [5] | [6] | [7] | [8]
inactive: all other assays above

O=C(O)C(F)(F)C(F)(F)C(F)(F)C(F)(F)C(F)(F)C(F)(F)F
active: [1] 13.6 µM | [3] 8.69 µM | [5] 97.8 µM | [7] 13 µM | [8] 6.95 µM
not listed: [11] | [17]
inactive: all other assays above

OCC(O)CCl (stereo unspecified)
not listed: [1] | [2] | [3] | [4] | [5] | [6] | [7] | [8]
inactive: all other assays above

C=C(C)C(=O)[O][Sn]([CH2]CCC)([CH2]CCC)[CH2]CCC
active: [1] 0.0519 µM | [3] 0.0391 µM | [7] 0.395 µM | [8] 0.0558 µM | [14] 0.451 µM | [15] 0.412 µM | [17] 0.00707 µM | [19] 0.562 µM
not listed: [11]
inactive: all other assays above

COc1cc2c(cc1OC)[C@@]13CCN4CC5=CCO[C@H]6CC(=O)N2[C@H]1[C@H]6[C@H]5C[C@H]43
not listed: [1] | [2] | [3] | [4] | [5] | [6] | [7] | [8]
inactive: all other assays above

O=[N+]([O-])c1c(Cl)c(Cl)cc(Cl)c1Cl
active: [11] 45.3 µM
not listed: [1] | [2] | [3] | [4] | [5] | [6] | [7] | [8]
inactive: all other assays above

NC(=O)O
active: [1] 4.73 µM | [3] 4.17 µM | [4] 3.05 µM | [5] 3.02 µM | [6] 4.39 µM | [8] 23.5 µM
not listed: [17]
inactive: all other assays above

Cn1sc(Cl)cc1=O
active: [1] 109 µM | [2] 120 µM | [3] 97.3 µM | [4] 135 µM | [5] 111 µM | [7] 163 µM | [13] 67.3 µM
not listed: [10]
inactive: all other assays above

O=C(Cc1ccccc1)c1ccccc1
not listed: [1] | [2] | [3] | [4] | [5] | [6] | [7] | [8]
inactive: all other assays above

O=C(Nc1ccc2[nH]ccc2c1)c1cc2cc(F)ccc2n1Cc1cccc(F)c1
active: [1] 27.8 µM | [2] 1.02 µM | [3] 22 µM | [7] 26.9 µM | [10] 20.3 µM | [11] 11 µM | [12] 7.44 µM | [14] 7.29 µM | [19] 19.2 µM
not listed: [9] | [17]
inactive: all other assays above

CC(C)(c1ccccc1)c1ccc(O)c(C(C)(C)c2ccccc2)c1
active: [3] 29.8 µM | [6] 134 µM | [7] 30.1 µM | [9] 2.2 µM | [11] 14.9 µM | [14] 7.38 µM | [17] 2.85 µM | [19] 16.9 µM
inactive: all other assays above

COP(=S)(OC)Oc1cc(Cl)c(Cl)cc1Cl
inactive: [9] | [10] | [11] | [12] | [15] | [17] | [18] | [19] | [20]
active: [13] 11.3 µM | [14] 41.8 µM | [16] 64.5 µM

O=C(O)C(F)(F)C(F)(F)C(F)(F)C(F)(F)C(F)(F)C(F)(F)C(F)(F)C(F)(F)C(F)(F)C(F)(F)F
active: [1] 90.6 µM | [3] 66.5 µM | [6] 73.8 µM | [7] 72.9 µM | [10] 172 µM | [11] 50.4 µM and 31.3 µM | [12] 24.6 µM and 13.1 µM | [14] 23.9 µM | [15] 55.8 µM | [19] 54.5 µM | [20] 76.2 µM
inactive: [2] | [4] | [5] | [8] | [10] | [13] | [14] | [15] | [16] | [18] | [19] | [20]

Cc1ccccc1N
not listed: [9] | [17]
inactive: all other assays above
